High-throughput results (PubChem)
Compounds with a hit are over-represented: about 18% of the library has one in this group of screens.
RORgamma inh – qHTS for inhibitors of ROR gamma transcriptional activity | Potency, µM (top dose mostly 53.6 µM), hits mostly inhibitors | AID 2551, 2010 | Drosophila S2 Gal4-RORgamma UAS-luciferase reporter, 20 h | Nuclear receptor ROR-gamma (Mus musculus), P51450 | 310,000 tested, 5.4% active; further: nearly all actives have a fitted effect of over 60% in size
Target sequence (P51450 whole entry, looked up, the tested form may be a part): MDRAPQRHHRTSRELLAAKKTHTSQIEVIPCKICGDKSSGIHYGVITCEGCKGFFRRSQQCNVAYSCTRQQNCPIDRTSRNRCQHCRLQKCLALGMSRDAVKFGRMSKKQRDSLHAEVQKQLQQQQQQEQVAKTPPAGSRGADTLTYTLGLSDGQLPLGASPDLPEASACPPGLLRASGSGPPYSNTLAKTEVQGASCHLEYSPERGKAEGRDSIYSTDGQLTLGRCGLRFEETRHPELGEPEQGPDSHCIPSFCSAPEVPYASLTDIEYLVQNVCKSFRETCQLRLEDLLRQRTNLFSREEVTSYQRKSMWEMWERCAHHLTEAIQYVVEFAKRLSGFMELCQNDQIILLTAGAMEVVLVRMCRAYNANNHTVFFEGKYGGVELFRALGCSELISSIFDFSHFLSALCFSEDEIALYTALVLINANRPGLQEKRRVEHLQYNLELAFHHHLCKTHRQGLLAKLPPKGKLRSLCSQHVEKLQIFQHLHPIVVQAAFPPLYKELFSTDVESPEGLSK
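Stable Schneider cell line, Gal4 DNA-binding domain fused to ROR gamma, UAS-luciferase. Cmpd 1 hr RT → CuSO4 700 uM final → 20 hr RT → luciferase reagent 10 min → luminescence.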
TDP1 cell CPT – qHTS for Inhibitors of human tyrosyl-DNA phosphodiesterase 1 (TDP1): qHTS in cells in presence of CPT. chicken DT40 Tdp1-/-;hTDP1 cells + 20 nM CPT, ATP luminescence, 48 h. Potency, µM (series often up to 46.2 µM), usual class: inhibitors. 420,000 tested, 12% active. AID 686979, 2013; further: nearly all actives have a fitted effect of over 55% in size
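Chicken DT40 Tdp1-/- cells complemented with human TDP1, 400 cells/well, exposed to compounds plus 20 nM camptothecin for at least 48 h at 37 C; viability read as ATP content by CellTiter-Glo luminescence.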
IL1B secr inh – qHTS for Inhibitors of Inflammasome Signaling: IL-1-beta AlphaLISA Primary Screen; THP-1 LPS/ATP IL-1B secretion, AlphaLISA, 16 h; hits give low values; activity change, % at 57.5 µM; 360,000 tested, 4.7% active; in the data active means activity change below about -50%; inconclusive means mostly about -30% to -49%
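Secreted IL-1B measured by AlphaLISA bead assay after 16 h compound exposure of THP-1 cells; compounds (final up to 57.5 uM) added 1 h before LPS (250 ng/mL) and ATP (1.25 mM) stimulation; lower signal means less secretion.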
DT40 TDP1 no CPT – qHTS for Inhibitors of human tyrosyl-DNA phosphodiesterase 1 (TDP1): qHTS in cells in absence of CPT | 420,000 tested, 15% active | DT40 Tdp1-/- hTDP1 cells, no CPT, ATP luminescence, 48 h | Potency, µM (doses to about 46.2 µM), hits mostly inhibitors; further: nearly all actives have a fitted effect of over 55% in size
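Seeded 400 DT40-hTDP1 cells/well (vehicle DMSO, no 20 nM CPT); pinned compounds; ≥48 hr at 37 °C; CellTiter-Glo luminescence as viability measure.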
Gal4-VP16 FLuc – VP16 counterscreen qHTS for inhibitors of ROR gamma transcriptional activity | Potency, µM (titrated, usually from 53.6 µM), actives largely listed as inhibitors | Drosophila S2 Gal4-VP16 UAS-luciferase, luminescence, 20 h | AID 2546, 2010 | 310,000 tested, 3.5% active;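 further: Gal4-VP16 expression switched on by copper sulfate through the metallothionein promoter; nearly all actives have a fitted effect of over 50% in size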
LDHA block – qHTS assay for inhibitors of human lactate dehydrogenase; 480,000 tested, 0.15% active; AID 1347041, 2019; purified LDHA, NADH/diaphorase-resazurin fluorescence; hits give low values; activity change, % (values are at about 110 or 230 µM); in the data active means activity change below about -30%; inconclusive means mostly about -25% to -30%
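Resorufin fluorescence (ex540/em590), read at 0 and 20 min after diaphorase/resazurin addition, reports the NADH left after a 5 min room-temperature reaction of 2 nM human LDH5 with 0.06 mM NADH and 0.2 mM pyruvate.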
Numbers stand for hits; n = inactive; u = inconclusive; x = no result given; ! = repeats disagree; [ ] = another dose, or the depositor's remark. Unless noted, the call rests on the fitted dose curve; in most records, active means well fitted curve in the direction sought with a large enough effect; inconclusive means small, poorly fitted or top-dose-only effect, or another doubt; inactive means no such curve, though single readings can be large; an effect the other way counts as inactive or inconclusive.

SMILES	RORgamma inh	TDP1 cell CPT	IL1B secr inh	DT40 TDP1 no CPT	Gal4-VP16 FLuc	LDHA block
COc1ccc(-c2[nH]ncc2N=Nc2ccccc2)cc1	n	u	-68	u	u	n
Cc1cccc(Cn2c(SCc3ccc(C(=O)NC4CCCC4)cc3)nc3cccnc32)c1	x	u	x	u	x	n
COC(=O)C1(NC(=O)COc2cc(Cl)ccc2Cl)CCCCCC1	x	x	x	x	x	-31
CCc1c(C)sc2nc(N(CC)CCO)n3nc(-c4ccccc4)nc3c12	x	x	x	x	x	n
COC(=O)c1c(-c2ccsc2)sc2ccc(-c3cc(OC)c(OC)c(OC)c3)cc12	x	u	n	9.2µM	x	n
Cc1cc(N/N=C/c2cccc([N+](=O)[O-])c2)nc(-n2nc(C)cc2C)n1	0.112µM	4.11µM	n	3.66µM	1µM	n
CC1(C)CC2CC(C)(CN2C(=S)NC(=O)c2ccccc2Cl)C1 (configuration not stated)	1.26µM	u	n	18.4µM	1µM	n
CCS(=O)(=O)c1nc(S(=O)(=O)c2ccc(C)cc2)c(NCc2ccccc2Cl)s1	x	16.4µM	x	10.3µM	x	n
CSc1ccc(/C=C/C(=O)c2ccc(NC(C)=O)cc2)cc1	n	16µM	u	21µM	n	n
O=C(NC12CC3CC(CC(C3)C1)C2)N1CCN(c2nc(-c3ccccc3)cs2)CC1	n	u	u	18µM	u	n
CCOC(=O)CC1CCCCN1C(=O)c1cc(COc2cccc3cnccc23)on1 (configuration not stated)	u	1.6µM	n	3.7µM	4µM	n
CCOc1cc(/C=C2\SC(=O)N(c3ccc(O)cc3)C2=O)ccc1O	n	u	u	u	n	n
COc1cccc(NC(=O)c2oc3ccc(S(=O)(=O)N4CCC5(CC4)OCCO5)cc3c2C)c1	x	5.8µM	x	5.17µM	x	n
Cn1cnc([N+](=O)[O-])c1Nc1cccc(O)c1	n	n	n	n	n	n
CN(C(=O)c1cccc(NC(=O)c2ccccc2)c1)C1CCCCC1	n	u	n	n	n	n
CC(=NNC(=S)N1CCC1)c1ccccn1	x	n	n	n	x	n
O=S(=O)(c1ccc(Cl)cc1)N1CCN(CCc2ccccc2)CC1	n	n	n	n	n	n
Cc1nc(/N=C(\N)NC(=O)Cc2ccccc2)nc2ccccc12	x	x	x	x	x	n
c1ccc(-c2ccc(-n3ccnc3)cc2)cc1	u	26µM	n	u	n	n
Cc1ccc(CNC(=O)c2cc(C3CC3)nc3c2cnn3C(C)C)cc1	x	u	n	18.4µM	x	n
COCCn1c(C)cc(C(=O)COC(=O)c2cccc(O)c2)c1C	0.35µM	n	n	u	0.63µM	n
Cc1nnc(N2CCN(c3ccccc3F)CC2)c2c1nnn2Cc1ccccc1	x	u	x	16µM	x	n
O=C(Nc1nccs1)c1cn2ccccc2n1	2µM	n	n	n	7.08µM	n
CCC(=O)NC(=S)Nc1ccc(OC)cc1OC	11µM	u	n	u	u	n
CC1CCCN(S(=O)(=O)c2ccc(C(=O)Nc3nnc(C4CC4)o3)cc2)C1 (configuration not stated)	0.22µM	18µM	n	u	1µM	n
SMILES	RORgamma inh	TDP1 cell CPT	IL1B secr inh	DT40 TDP1 no CPT	Gal4-VP16 FLuc	LDHA block
Cc1cc(C)c(NC(=O)CCc2ccco2)c(Cl)c1	x	x	x	x	x	n
Cc1cc(OCC(=O)N(Cc2sccc2C)CC2CCCO2)ccc1Cl (configuration not stated)	x	x	x	x	x	n
CCOC(=O)C1=C(CN2CCCCCC2)NC(=O)NC1c1ccc2c(c1)OCO2 (configuration not stated)	n	n	n	u	n	n
Cc1cc(C)cc(NC(=O)Nc2cccs2)c1	x	u	x	u	x	n
Cc1ccc(-c2cc(C(=O)NC3=NCCS3)c3ccccc3n2)cc1C	10µM	u	n	n	11µM	n
Cc1ccc(Cl)cc1Nc1nn2c(=O)c3ccc(C(=O)Nc4ccc(F)cc4)cc3nc2s1	x	3.66µM	x	2.31µM	x	n
O=C(CSc1ccccc1C(=O)N1CCCCC1)NCC1CCCCC1	2.5µM	n	n	n	n	n
CN(C)CCCn1c(=S)[nH]c2ccccc2c1=O	n	n	n	n	n	n
Cc1ccc2c(c1)c1n[nH]c(=S)nc1n2CCc1ccccc1	4µM	16µM	n	26µM	u	n
Cc1ccc(SCCNC(=S)Nc2ccc(Nc3ccccc3)cc2)cc1	x	x	x	x	x	n
CCOC(=O)COc1ccc(/C=C(/C#N)c2nc3ccc(C)cc3[nH]2)cc1OCC	x	x	x	x	x	n
Cc1cccc(OCCn2c(SCC(N)=O)nc3ccccc32)c1	x	u	x	21µM	x	n
Cc1ccc2nc(NCc3ccccc3)c(C=NCc3ccccc3)c(=O)n2c1	n	n	n	n	n	n
CN(C)c1ccc(-c2nn3c(-c4ccc(Cl)cc4)nnc3s2)cc1	n	n	n	u	n	n
COc1ccc(N2CCN(C(=O)c3ccccc3Br)CC2)c([N+](=O)[O-])c1	n	u	-61.2	14.6µM	n	n
O=C(/C=C/c1ccccc1)c1ccc2c3c(cccc13)CC2	13µM	u	-99	u	16µM	n
O=C(COc1ccccc1Cl)N(Cc1ccco1)Cc1ccco1	x	u	x	23µM	x	n
CC(C)[C@H](NC(=O)Nc1ccc(Oc2ccccc2)cc1)C(=O)O	n[10 µM]	12µM	n	13µM	n	n
COc1ccc(-c2cc(C(=O)Nc3cc(S(N)(=O)=O)ccc3C)c3ccccc3n2)cc1OC	x	u	n	23µM	x	n
CC(=O)c1sc(=S)n(C)c1C	x	x	x	x	x	n
